Data: PubChem BioAssay AID1159580 (chemical genetic matrix, 2015)
Among all 5,500 compounds or so, about 2,000 (36%) were called active. Roughly 18% stayed inconclusive and do not appear here. The list shows a part of the results. Values without a mark were called inactive. Rule as the data show it: active = normalized growth mostly below about 0.91 (no sharp cut-off); inconclusive = no clear call, values can overlap the other calls; inactive = mostly above about 0.92.

Experiment: chemical genetic growth profiling, strain panel (AID 1159580);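 also: tested at 20 µM; growth read once vehicle control cultures reached saturation at 30 °C; 1 = growth at the plate median or of vehicle wells; lower values mean less growth of the strain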
Details: growth OD
[1] = S. cerevisiae deletion strains, locus YBR229C, strain ROT2, stronger effect = lower value
[2] = S. cerevisiae deletion strains, locus YDL101C, strain DUN1, stronger effect = lower value
[3] = S. cerevisiae deletion strains, locus YDR150W, strain NUM1, stronger effect = lower value
[4] = S. cerevisiae deletion strains, locus YEL061C, strain CIN8, stronger effect = lower value
[5] = S. cerevisiae deletion strains, locus YGR078C, strain PAC10, stronger effect = lower value
[6] = S. cerevisiae deletion strains, locus YHR030C, strain SLT2, stronger effect = lower value
[7] = S. cerevisiae deletion strains, locus YJR043C, strain POL32, stronger effect = lower value
[8] = S. cerevisiae deletion strains, locus YJR075W, strain HOC1, stronger effect = lower value
[9] = S. cerevisiae deletion strains, locus YLR039C, strain RIC1, stronger effect = lower value
[10] = S. cerevisiae deletion strains, locus YLR262C, strain YPT6, stronger effect = lower value
[11] = S. cerevisiae deletion strains, locus YMR307W, strain GAS1, stronger effect = lower value
[12] = S. cerevisiae deletion strains, locus YNL322C, strain KRE1, stronger effect = lower value
[13] = S. cerevisiae deletion strains, locus YOL006C, strain TOP1, stronger effect = lower value
[14] = S. cerevisiae deletion strains, locus YPL241C, strain CIN2, stronger effect = lower value

Structure (SMILES): Cc1cccc(C)c1NC(=O)C(C)Oc1ccc(Cl)cc1Cl (stereo not drawn)
- normalized growth (S. cerevisiae deletion strains, locus YAL013W, strain DEP1, stronger effect = lower value): 1.01
- normalized growth [1]: 1
- normalized growth [2]: 1.01
- normalized growth [3]: 1.02
- normalized growth [4]: 0.996
- normalized growth [5]: 1
- normalized growth [6]: 0.989
- normalized growth (S. cerevisiae deletion strains, locus YHR087W, strain rtc3, stronger effect = lower value): 1.01
- normalized growth (S. cerevisiae deletion strains, locus YJL187C, strain SWE1, stronger effect = lower value): 1.01
- normalized growth [7]: 1
- normalized growth [8]: 0.998
- normalized growth (S. cerevisiae deletion strains, locus YKL190W, strain CNB1, stronger effect = lower value): 0.999
- normalized growth [9]: 0.961
- normalized growth (S. cerevisiae deletion strains, locus YLR058C, strain SHM2 (second series), stronger effect = lower value): 0.997
- normalized growth (S. cerevisiae deletion strains, locus YLR085C, strain ARP6, stronger effect = lower value): 1.02
- normalized growth [10]: 0.963
- normalized growth (S. cerevisiae deletion strains, locus YML094W, strain GIM5, stronger effect = lower value): 1.09
- normalized growth (S. cerevisiae deletion strains, locus YMR219W, strain ESC1, stronger effect = lower value): 1.01
- normalized growth (S. cerevisiae deletion strains, locus YMR263W, strain SAP30, stronger effect = lower value): 1
- normalized growth [11]: 0.929
- normalized growth (S. cerevisiae deletion strains, locus YNL153C, strain GIM3, stronger effect = lower value): 1.02
- normalized growth (S. cerevisiae deletion strains, locus YNL298W, strain CLA4 (second series), stronger effect = lower value): 1.02
- normalized growth [12]: 1
- normalized growth (S. cerevisiae deletion strains, locus YNR030W, strain Alg12, stronger effect = lower value): 1.01
- normalized growth [13]: 1.04
- normalized growth (S. cerevisiae deletion strains, locus YPL055C, strain LGE1, stronger effect = lower value): 1.04
- normalized growth [14]: 1.05
- normalized growth (S. cerevisiae deletion strains, locus YPR135W, strain CTF4, stronger effect = lower value): 1.01
- normalized growth (S. cerevisiae strains, strain wild type, stronger effect = lower value): 0.995

Structure (SMILES): CC(C)(OC(=O)c1ccccc1)[C@@H]1Cc2cc3ccc(=O)oc3cc2O1
- normalized growth (S. cerevisiae deletion strains, locus YBR021W, strain FUR4, stronger effect = lower value): 0.939
- normalized growth [1]: 0.986
- normalized growth (S. cerevisiae deletion strains, locus YCL029C, strain bik1, stronger effect = lower value): 1.01
- normalized growth (S. cerevisiae deletion strains, locus YDL035C, strain GPR1, stronger effect = lower value): 0.927
- normalized growth (S. cerevisiae deletion strains, locus YDL074C, strain BRE1, stronger effect = lower value): 0.95
- normalized growth [2]: 0.975
- normalized growth (S. cerevisiae deletion strains, locus YDL185W, strain tfp1, stronger effect = lower value): 0.956
- normalized growth (S. cerevisiae deletion strains, locus YDL192W, strain arf1, stronger effect = lower value): 0.982
- normalized growth (S. cerevisiae deletion strains, locus YDR101C, strain arx1, stronger effect = lower value): 0.975
- normalized growth [3]: 0.989
- normalized growth (S. cerevisiae deletion strains, locus YDR162C, strain NBP2, stronger effect = lower value): 0.834 (active)
- normalized growth (S. cerevisiae deletion strains, locus YDR318W, strain mcm21, stronger effect = lower value): 0.954
- normalized growth (S. cerevisiae deletion strains, locus YDR388W, stronger effect = lower value): 0.994
- normalized growth (S. cerevisiae deletion strains, locus YDR502C, strain sam2, stronger effect = lower value): 0.956
- normalized growth [4]: 0.992
- normalized growth (S. cerevisiae deletion strains, locus YER110C, stronger effect = lower value): 0.973
- normalized growth (S. cerevisiae deletion strains, locus YER155C, strain BEM2, stronger effect = lower value): 0.999
- normalized growth (S. cerevisiae deletion strains, locus YER167W, strain BCK2, stronger effect = lower value): 0.991
- normalized growth (S. cerevisiae deletion strains, locus YGL078C, strain dbp3, stronger effect = lower value): 0.957
- normalized growth (S. cerevisiae deletion strains, locus YGL086W, strain mad1, stronger effect = lower value): 0.987
- normalized growth (S. cerevisiae deletion strains, locus YGL248W, strain PDE1, stronger effect = lower value): 0.94
- normalized growth [5]: 0.945
- normalized growth (S. cerevisiae deletion strains, locus YGR135W, strain pre9, stronger effect = lower value): 0.951
- normalized growth (S. cerevisiae deletion strains, locus YGR229C, strain SMI1, stronger effect = lower value): 0.885
- normalized growth (S. cerevisiae deletion strains, locus YGR252W, strain gcn5, stronger effect = lower value): 0.805
- normalized growth [6]: 0.989
- normalized growth (S. cerevisiae deletion strains, locus YHR079C, strain IRE1 (second series), stronger effect = lower value): 1
- normalized growth (S. cerevisiae deletion strains, locus YHR094C, strain hxt1, stronger effect = lower value): 1
- normalized growth (S. cerevisiae deletion strains, locus YHR129C, strain ARP1, stronger effect = lower value): 0.989
- normalized growth (S. cerevisiae deletion strains, locus YHR200W, strain rpn10, stronger effect = lower value): 0.976
- normalized growth (S. cerevisiae deletion strains, locus YIL066C, strain RNR3, stronger effect = lower value): 0.927
- normalized growth (S. cerevisiae deletion strains, locus YIL073C, strain SPO22, stronger effect = lower value): 0.945
- normalized growth (S. cerevisiae deletion strains, locus YIL125W, strain kgd1, stronger effect = lower value): 1
- normalized growth (S. cerevisiae deletion strains, locus YIR030C, strain dcg1, stronger effect = lower value): 0.988
- normalized growth (S. cerevisiae deletion strains, locus YJL095W, strain BCK1, stronger effect = lower value): 0.89
- normalized growth (S. cerevisiae deletion strains, locus YJL134W, strain LCB3, stronger effect = lower value): 0.989
- normalized growth (S. cerevisiae deletion strains, locus YJL168C, strain set2, stronger effect = lower value): 0.983
- normalized growth (S. cerevisiae deletion strains, locus YJL187C, strain SWE1 (second series), stronger effect = lower value): 0.958
- normalized growth [7]: 0.978
- normalized growth [8]: 0.976
- normalized growth (S. cerevisiae deletion strains, locus YKL009W, strain mrt4, stronger effect = lower value): 0.958
- normalized growth (S. cerevisiae deletion strains, locus YKL068W, stronger effect = lower value): 0.992
- normalized growth (S. cerevisiae deletion strains, locus YKL085W, strain MDH1 (second series), stronger effect = lower value): 1
- normalized growth (S. cerevisiae deletion strains, locus YKL085W, strain MDH1, stronger effect = lower value): 1
- normalized growth (S. cerevisiae deletion strains, locus YKR001C, strain vps1, stronger effect = lower value): 0.997
- normalized growth [9]: 1.05
- normalized growth (S. cerevisiae deletion strains, locus YLR058C, strain SHM2, stronger effect = lower value): 0.975
- normalized growth (S. cerevisiae deletion strains, locus YLR102C, strain apc9, stronger effect = lower value): 0.984
- normalized growth [10]: 1.02
- normalized growth (S. cerevisiae deletion strains, locus YLR268W, strain sec22, stronger effect = lower value): 0.977
- normalized growth (S. cerevisiae deletion strains, locus YLR330W, strain CHS5, stronger effect = lower value): 0.976
- normalized growth (S. cerevisiae deletion strains, locus YLR342W, strain FKS1 (second series), stronger effect = lower value): 1.01
- normalized growth (S. cerevisiae deletion strains, locus YLR371W, strain rom2, stronger effect = lower value): 0.994
- normalized growth (S. cerevisiae deletion strains, locus YLR418C, strain cdc73, stronger effect = lower value): 0.828 (active)
- normalized growth (S. cerevisiae deletion strains, locus YML016C, strain PPZ1, stronger effect = lower value): 0.982
- normalized growth (S. cerevisiae deletion strains, locus YML032C, strain rad52, stronger effect = lower value): 0.97
- normalized growth (S. cerevisiae deletion strains, locus YML124C, strain tub3, stronger effect = lower value): 0.974
- normalized growth (S. cerevisiae deletion strains, locus YMR078C, strain ctf18, stronger effect = lower value): 0.976
- normalized growth (S. cerevisiae deletion strains, locus YMR223W, strain ubp8, stronger effect = lower value): 0.945
- normalized growth [11]: 0.895
- normalized growth (S. cerevisiae deletion strains, locus YNL067W, strain RPL9B, stronger effect = lower value): 0.96
- normalized growth (S. cerevisiae deletion strains, locus YNL128W, strain TEP1, stronger effect = lower value): 0.981
- normalized growth (S. cerevisiae deletion strains, locus YNL233W, strain BNI4, stronger effect = lower value): 0.968
- normalized growth (S. cerevisiae deletion strains, locus YNL250W, strain rad50, stronger effect = lower value): 0.991
- normalized growth (S. cerevisiae deletion strains, locus YNL271C, strain bni1, stronger effect = lower value): 0.938
- normalized growth (S. cerevisiae deletion strains, locus YNL298W, strain CLA4, stronger effect = lower value): 0.942
- normalized growth (S. cerevisiae deletion strains, locus YNL307C, strain MCK1, stronger effect = lower value): 0.975
- normalized growth [12]: 0.984
- normalized growth (S. cerevisiae deletion strains, locus YNR052C, strain pop2, stronger effect = lower value): 0.983
- normalized growth [13]: 0.761
- normalized growth (S. cerevisiae deletion strains, locus YOL012C, strain htz1): 1.01
- normalized growth (S. cerevisiae deletion strains, locus YOL147C, strain pex11, stronger effect = lower value): 0.986
- normalized growth (S. cerevisiae deletion strains, locus YOR061W, strain CKA2, stronger effect = lower value): 0.976
- normalized growth (S. cerevisiae deletion strains, locus YOR069W, strain VPS5, stronger effect = lower value): 0.983
- normalized growth (S. cerevisiae deletion strains, locus YOR136W, strain idh2, stronger effect = lower value): 0.987
- normalized growth (S. cerevisiae deletion strains, locus YOR144C, strain elg1, stronger effect = lower value): 0.973
- normalized growth (S. cerevisiae deletion strains, locus YOR184W, strain ser1, stronger effect = lower value): 0.861 (active)
- normalized growth (S. cerevisiae deletion strains, locus YOR316C, strain cot1, stronger effect = lower value): 0.976
- normalized growth [14]: 0.982
- normalized growth (S. cerevisiae deletion strains, locus YPR119W, strain clb2, stronger effect = lower value): 0.993
- normalized growth (S. cerevisiae deletion strains, locus YPR141C, strain kar3, stronger effect = lower value): 0.995
- normalized growth (S. cerevisiae deletion strains, locus YPR163C, strain tif3, stronger effect = lower value): 0.973
- normalized growth (S. cerevisiae deletion strains, locus YPR167C, strain met16, stronger effect = lower value): 0.98
- normalized growth (S. cerevisiae deletion strains, strain wtn01, stronger effect = lower value): 0.986
